Compound activity from PubChem BioAssay.
F508del corr: F508del CFTR correction, initial screen, CFBE line, single point; AID 720511, 2013; 350,000 tested, 0.36% active; activity (quench increase), % at 7.58 µM; CFBE cells, YFP halide quenching; stimulated with forskolin plus potentiator P3; % fluorescence drop versus neutral controls;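 active = mean added fluorescence quench of at least 8% versus neutral control, with both replicates also reaching 8%; inconclusive = only one of the mean or replicate conditions met; inactive = mean below 8% and not both replicates reaching 8%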;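 also: cells transiently co-express mutant CFTR-F508del with the halide-sensitive YFP; corrector assay measuring rescue of mutant channel to the surface after 24 h compound exposure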
FXN GAA850 act: FXN promoter activators, primary screen, cell-based, luciferase luminescence, HEK293 lucGAA850; activation, % at 6 µM; HEK293 lucGAA850 FXN promoter luciferase reporter, 24 h; percent of 10 µM SAHA response; AID 540364, 2011; 360,000 tested, 0.56% active;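 active = activation above the average of all compounds screened plus 3 SD, cutoff fixed separately per campaign, cut at about 7.5% in these data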;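 also: 0% = DMSO wells and 100% = 10 µM SAHA wells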
PAX8 reporter: inhibitors of PAX8-driven TPO luciferase reporter, primary screen, RMG-I cells, single concentration | SteadyGlo, 24 h | inhibition, % at 12.6 µM | 360,000 tested, 1.2% active;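 active = mean replicate inhibition at least 60% with every replicate also reaching 60%; inconclusive = only one of the two criteria is met; inactive = mean below 60% and not all replicates reaching 60%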;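 also: luciferase light reporting Pax8 driven TPO promoter activity; plate controls were median of neutral control wells for no effect and mitoxantrone controls for full effect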
Env fusion inh: inhibitors of HIV-1 Env-driven cell-cell fusion, primary screen, HeLa-JRFL effector, CEM21 target cells, luciferase. 360,000 tested, 1.1% active. AID 651610, 2012. inhibition, % at 12.3 µM;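 active = mean replicate inhibition score of at least 50 and every replicate individually at or above 50; inconclusive = only one of the two criteria met; inactive = mean below 50 and not all replicates reaching 50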;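 also: 0% = plate neutral controls and 100% = maraviroc near 300 nM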
EWS-Fli inh: EWS/Fli-driven NR0B1 reporter inhibitors, primary screen, A673 cells, NR0B1 luciferase, luminescence, MLPCN library; viability-normalised; inhibition, % at 12.6 µM; 350,000 tested, 0.67% active;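 active = mean inhibition of at least 50% after viability correction, with every replicate also passing that limit; inconclusive = mean reaches 50% but only one of two replicates passes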;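 also: firefly luciferase signal divided by Alamar Blue viability fluorescence both relative to DMSO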
* = called active by the depositor; ? = inconclusive; / = no result given; [ ] = another dose, or the depositor's remark. Hits are enriched below; roughly 2.5% of the tested compounds scored in any of these assays.

SMILES | F508del corr | FXN GAA850 act | PAX8 reporter | Env fusion inh | EWS-Fli inh
CN1c2ccc(C3=CCCCC3)cc2[C@H]2[C@H](CCN2C(=O)NC2CCCCC2)[C@@H]1CO | 3 | / | 77* | / | -3
COC(=O)C(CC#Cc1ccc2c(c1)[C@]1(C(=O)N2)[C@H](c2ccccc2OCCO)N2[C@H](c3ccccc3)[C@H](c3ccccc3)OC(=O)[C@H]2[C@@H]1C(=O)N1CCN(c2ncccn2)CC1)C(=O)OC | -4 | / | 110* | -86[16.7 µM] | 60*
CN1c2ccccc2N(C)C1(C)c1ccccc1 | / | 3 | 92* | 39 | 5
O=[N+]([O-])c1cc(Br)c(Nc2ccccc2)c([N+](=O)[O-])c1 | 1 | -2 | 84* | -406 | 30
O=C1[C@H](Cc2ccccc2)NCC=CC[C@H](c2ccc(Cl)cc2)N1Cc1ccc(Cl)cc1 | 2 | 6 | 13 | 110* | 17
CO[C@@H]1CN(C)C(=O)c2ccc(NC(C)=O)cc2OC[C@H](C)N(Cc2ccccn2)C[C@H]1C | 0 | / | -11 | 4[16.7 µM] | -6
COc1ccc(COC[C@]23Oc4ccccc4[C@H]([C@H]2COC(=O)c2ccc([N+](=O)[O-])cc2)N(C(=O)CC(C)=O)C(=O)N3C)cc1 | -3 | / | 17 | -11[16.7 µM] | 11
CCCCN(C)C1=CC2=CC(=C(C#N)C#N)CCC2CC1 (centres undefined) | 34* | -2 | 13 | 0 | 30
Cc1ccc(-c2ccc3c(c2)O[C@H](CN(C)Cc2cccnc2)[C@@H](C)CN([C@H](C)CO)S3(=O)=O)cc1 | 1 | / | / | 79*[16.7 µM] | 63*
C(=N\Nc1nncc2ccccc12)/c1ccccn1 | -3 | -10 | -62 | 84* | 41
COc1ccc(C2CC(c3cccs3)=NN2C(=O)CCC(=O)O)cc1 (centres undefined) | -2 | 1 | -1 | 13 | 4
C[C@@H]1CN([C@@H](C)CO)C(=O)c2cc(NC(=O)Nc3ccc4c(c3)OCO4)ccc2O[C@@H](C)CCCCO[C@H]1CN(C)Cc1ccc(C(F)(F)F)cc1 | 2 | / | 61* | 61*[16.7 µM] | 10
CNC(=O)C[C@@H]1CC[C@@H]2[C@@H](COc3ccc(NC(=O)Nc4cccc(C)c4)cc3C(=O)N2C)O1 | -2 | / | -1 | / | -7
C[C@H]1CN([C@@H](C)CO)C(=O)c2cc(-c3ccc(C#N)cc3)cnc2O[C@H]1CN(C)C(=O)Nc1ccc(C(F)(F)F)cc1 | -3 | / | 26 | / | -7
COc1cccc(CNc2nc3cc(-c4ccccc4)sc3c(=O)n2C)c1OC | 1 | -2 | 34 | 66* | 11
COc1ccc(CCC(=O)N2CCN(S(=O)(=O)c3ccc(OC(F)(F)F)cc3)CC2)cc1 | 16* | 0 | -9 | 42 | 2
CCc1cccc(NC(=O)COC(=O)c2cc([N+](=O)[O-])ccc2N2CCOCC2)c1 | 9.1* | -2 | 16 | 8 | 6
O=C(C[C@H]1C[C@@H]2c3cc(NS(=O)(=O)c4ccc(F)cc4)ccc3O[C@@H]2[C@H](CO)O1)NCc1ccc(Oc2ccccc2)cc1 | -3 | / | 34 | 25[16.7 µM] | 25
CCN1/C(=C/c2cccc[n+]2C)Sc2ccc(OC)cc21 | 2 | 1 | 71* | 20 | 38
C[C@@H]1CN([C@@H](C)CO)C(=O)c2cccc(NC(=O)C3CCCCC3)c2O[C@H]1CN(C)Cc1ccccc1 | 0 | / | 6 | 63*[16.7 µM] | -1
C[C@@H]1CN([C@@H](C)CO)S(=O)(=O)c2ccc(C#Cc3ccncc3)cc2O[C@H]1CN(C)C(=O)Nc1ccc2c(c1)OCO2 | 3 | / | 103* | / | 71*
Cc1noc(C)c1S(=O)(=O)N(C)C[C@H]1Oc2ccc(NC(=O)Nc3cccc4ccccc34)cc2CC(=O)N([C@H](C)CO)C[C@@H]1C | 0 | / | -14 | 10[16.7 µM] | 3
Cc1ccccc1Cc1c(C)nc2c(C(=O)N3CCN(Cc4ccc5c(c4)OCO5)CC3)cnn2c1C | / | -2 | / | 60* | /
C[C@@H]1CN([C@@H](C)CO)C(=O)c2cc(Br)cnc2O[C@@H]1CN(C)C(=O)c1ccccc1 | -4 | / | 0 | 0[16.7 µM] | -6
CC(C)NC(=O)NC(=O)COC(=O)c1ccc(OC(F)(F)F)cc1 | / | 1 | 13 | 2 | /
c1ccc2c(NCCCN3CCOCC3)c3ccccc3nc2c1 | 11* | / | 22 | -107 | ?
COc1cc(/C(C)=N/Nc2ccc(C(=O)O)cc2)cc(OC)c1OC | / | 3 | -74 | -4 | /
